Assay outcomes as filed in PubChem BioAssay.
Shown are actives, neighbours in structure and some others; about 3.9% of the full set was active somewhere.
HIF act: HIF pathway transcriptional activators, primary screen, cell-based, U2OS HRE-luciferase, luminescence. U2OS HRE-luciferase reporter; normalized: DMSO 0%, desferrioxamine 100%. activation, % at 7.5 µM (by protocol). actives 0.32% (n = 300,000). AID 1910, 2009;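 active = mean activation of at least 10% of the iron chelator positive control signal, with at least half of replicates also reaching 10%; inconclusive = mean and replicate majority disagree about reaching 10%; inactive = mean and most replicates under 10%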
PLC-gamma1 inh: PLC-gamma1 enzyme inhibitors, primary screen, biochemical, fluorescence, purified enzyme; actives 0.84% (n = 370,000); AID 720700, 2013; fluorogenic substrate; inhibition, % at 12.2 µM
CR mimetic SO: reduction of superoxide in aged yeast, primary screen, HTS | actives 0.18% (n = 330,000) | S. cerevisiae aged cells, superoxide DHE fluorescence; hits give low values | AID 2690, 2010 | superoxide response (% of plate mean), % at 10 µM;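 active = superoxide response under a set limit, about three screen SD below normal, cut at about 65% in these data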;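 note: yeast aged for seven days with compound at 30 °C before DHE staining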
PLCb3 inh: human PLC-beta3 inhibitors, primary screen, biochemical, fluorescence; 1-phosphatidylinositol 4,5-bisphosphate phosphodiesterase beta-3 (Homo sapiens), Q01970; Purified PLC-beta3, fluorogenic substrate; AID 720704, 2013; actives 0.18% (n = 370,000); inhibition, % at 12.2 µM; in the data active = inhibition above about 11%
AHR act: AHR activators, primary screen, cell-based, luminescence, luciferase reporter, human. Aryl hydrocarbon receptor (Homo sapiens), P35869. AHR-responsive luciferase reporter cells. activation, % at 5 µM. actives 2.5% (n = 320,000). AID 2796, 2010; in the data active = activation above about 47%
HGIII-sPLA2 inh: human group III sPLA2 inhibitors, primary screen, biochemical, QFRET, BODIPY PC-A2 liposome substrate; Group 3 secretory phospholipase A2 (Homo sapiens), Q9NZ20; QFRET BODIPY PC-A2 liposome hydrolysis, fluorescence; inhibition, % at 12.2 µM; actives 0.56% (n = 370,000); AID 743126, 2013;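 active = inhibition above mean plus 3 SD of compounds lying within the high and low control bounds, cut at about 19% in these data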
PLCgamma1 ctr: PLC-gamma1 enzyme inhibitors, counter-screen for PLC-beta3 inhibitor project, biochemical, fluorescence; inhibition, % at 12.3 µM; actives 3.1% (n = 3,300); AID 743258, 2014; shares compounds with PLC-gamma1 inh; purified PLC-gamma1, fluorogenic substrate
PLCbeta3 conf: PLC-beta3 inhibitor confirmation, biochemical, fluorescence, purified enzyme; shares compounds with PLC-gamma1 inh; fluorogenic substrate fluorescence; inhibition, % at 12.3 µM; actives 1% (n = 3,300); in the data active = inhibition above about 11%
Large screens that a line does not name were inactive (follow-up assays come after a bar, where shown). Cut-off read from the data, not from the text of the source, unless noted: active = inhibition above about 9.5%; inactive = the rest.

Cc1ccsc1/C=C1\SC(N)=NC1=O	PLC-gamma1 inh 10 | PLCgamma1 ctr inactive | PLCbeta3 conf inactive
COc1ccc(-n2c(=S)[nH]c3cc(C(=O)N(C)Cc4ccccc4)ccc3c2=O)cc1	PLC-gamma1 inh 12 | PLCgamma1 ctr inactive | PLCbeta3 conf inactive
CC(=O)OCCC(CC(C)C)NC(=O)[C@H](CC(C)C)NC(=O)OCc1ccccc1 (stereo not given in full)	none (no result: HIF act, CR mimetic SO, AHR act)
O=C(CSC1CS(=O)(=O)c2cc([N+](=O)[O-])ccc21)NNC(=O)c1ccccc1 (stereo not given)	PLC-gamma1 inh 10.0 | PLCgamma1 ctr inactive | PLCbeta3 conf inactive
CCOc1ccc(CN2CCN(Cc3[nH]c4ccccc4c3C)CC2CCO)cc1 (stereo not given)	none
Cc1ccccc1-c1noc(CCC(=O)NCCc2ccccc2)n1	PLC-gamma1 inh 10.3 | PLCgamma1 ctr inactive | PLCbeta3 conf inactive
S=C(NC1CCCCC1)N1CCc2ccccc2C1	PLC-gamma1 inh 9.9 | PLCgamma1 ctr inactive | PLCbeta3 conf inactive
CCc1nc2oc3ccccc3c(=O)c2c(=O)n1CCOC	none
COC(=O)[C@]12C[C@H](CC(=O)NCCC(C)C)C(=O)N(Cc3ccc(Cl)cc3Cl)C1=C[C@H](C1CCCC1)O[C@@H]2C	PLC-gamma1 inh 10.6 (no result: HIF act, CR mimetic SO, AHR act) | PLCgamma1 ctr inactive | PLCbeta3 conf inactive
CC(C)Oc1cccc(C(=O)NC2=NCCS2)c1	none
O=C(N/N=C/c1c(F)c(F)c(F)c(F)c1F)c1cc(-c2ccccc2)nc2ccccc12	PLC-gamma1 inh 13.7 | PLCgamma1 ctr inactive | PLCbeta3 conf inactive
CCOc1cc(CN2CCN(c3cccc(C(F)(F)F)c3)CC2)ccc1O	PLC-gamma1 inh 9.7 | PLCgamma1 ctr inactive | PLCbeta3 conf inactive
NC(=O)c1ccc(N2CCCCCC2)c([N+](=O)[O-])c1	none
C=C(C)C(=O)Nc1cccc(C2=NOC3(C2)C[C@@H](C(N)=O)N(C(=O)c2cc([N+](=O)[O-])cc([N+](=O)[O-])c2C)C3)c1 (stereo not given in full)	PLC-gamma1 inh 10.0 | PLCgamma1 ctr inactive | PLCbeta3 conf inactive
O=C(c1ccccc1)c1ccc(OCC(O)CNCc2ccc(Cl)cc2)cc1 (stereo not given)	PLC-gamma1 inh 11.6 | PLCgamma1 ctr inactive | PLCbeta3 conf inactive
Nc1ccc(C(CC(=O)O)n2cccc2)cc1 (stereo not given)	PLC-gamma1 inh 26.2, PLCb3 inh 14.3 | PLCgamma1 ctr inactive | PLCbeta3 conf inactive
O=C(Nc1ccc(N2C(=O)CC(c3ccccc3)C2=O)c(Cl)c1)c1ccccn1 (stereo not given)	none (no result: HIF act, CR mimetic SO, AHR act)
Cc1ccc(O)c(C(=O)c2cnc3c(c2)COc2ccccc2-3)c1	PLC-gamma1 inh 14.2 | PLCgamma1 ctr inactive | PLCbeta3 conf inactive
Cc1ccc(OCCCC(=O)NCc2ccco2)cc1	none
COc1ccc(OC)c(S(=O)(=O)NC(=O)C2(C)CCN2C(=O)Cc2ccccc2Cl)c1 (stereo not given)	none (no result: HIF act, CR mimetic SO, AHR act)
CC(NC(=O)C(c1ccccc1)c1ccccc1)c1ccccc1 (stereo not given)	PLC-gamma1 inh 16 | PLCgamma1 ctr inactive | PLCbeta3 conf inactive
O=C(O)c1ccccc1/C=N/NC(=S)NC1CCCCC1	PLC-gamma1 inh 11.2 | PLCgamma1 ctr inactive | PLCbeta3 conf inactive
COc1ccccc1N1CCN(/N=C/c2cccc(OC)c2OC)CC1	none
NC(=O)NC(=O)COC(=O)CCSc1ccccc1	PLCb3 inh 11.0 | PLCgamma1 ctr inactive | PLCbeta3 conf inactive
C[C@@H]1[C@@H](O)C[C@@]2(CC(=O)c3ccccc3O2)O[C@H]1c1ccccc1	none (no result: HIF act, CR mimetic SO, AHR act)
O=C(NCc1ccc(F)cc1)c1cc(C2CCCN(S(=O)(=O)c3ccccc3)C2)on1 (stereo not given)	none (no result: HIF act, CR mimetic SO, AHR act)
COc1ccccc1CCNC(=O)CSc1nc2c([nH]1)c(=O)n(C)c(=O)n2C	none (no result: HIF act, CR mimetic SO, AHR act)
CCOC(=O)c1cnc2ccc(C)cc2c1NCCN1CCOCC1	PLC-gamma1 inh 10.9 | PLCgamma1 ctr inactive | PLCbeta3 conf inactive
C[C@H]1Cn2nncc2Cn2c3ccccc3c(=O)n21	none (no result: HIF act, CR mimetic SO, AHR act)
Oc1ccc(Cl)cc1N=Cc1sc2ccccc2c1Cl	none
CCCCC[C@@H]1C=C(C(=O)O)[C@H](c2ccc(F)cc2)N1S(=O)(=O)c1ccc(C)cc1	none (no result: HIF act)
CN1C(=O)c2cc(NS(=O)(=O)c3ccc(F)cc3)ccc2OC[C@H]2O[C@@H](CC(=O)NCC(F)(F)F)CC[C@@H]21	PLC-gamma1 inh 12.3 (no result: HIF act, CR mimetic SO, AHR act) | PLCgamma1 ctr 13.0 | PLCbeta3 conf 16.7
COc1cccc(C(=O)N2CCOCC2)c1	PLC-gamma1 inh 11 | PLCgamma1 ctr inactive | PLCbeta3 conf inactive
Cc1ccc(-c2cc3c(N=O)c4ccccc4c-3n[nH]2)cc1	none
CC1(C)CC(N2CCCC2)=CC(=[N+]2CCCCC2)C1	PLC-gamma1 inh 12.2 | PLCgamma1 ctr inactive | PLCbeta3 conf inactive
Cc1ncc(C[n+]2csc(CCOC(=O)CC3C4CC5CC(C4)CC3C5)c2C)c(N)n1 (stereo not given)	PLC-gamma1 inh 9.8 | PLCgamma1 ctr inactive | PLCbeta3 conf inactive
COc1ccccc1C(=O)Nc1ccccc1N1CCN(S(C)(=O)=O)CC1	PLC-gamma1 inh 11.3 | PLCgamma1 ctr inactive | PLCbeta3 conf inactive
COc1cc(/C=C2\NC(=S)N(C)C2=O)ccc1OCc1cccc(F)c1	none
Cc1ccc2c(c1)C1CS(=O)(=O)N(Cc3ccccc3)C(=O)N1C2 (stereo not given)	none (no result: HIF act, CR mimetic SO, AHR act)
COc1cc(C(=O)Nc2ccccc2N2CCN(S(C)(=O)=O)CC2)cc(OC)c1OC	none
COc1ccc(-c2nn3c(-c4n[nH]c5c4CCC5)nnc3s2)cc1	none (no result: HIF act, CR mimetic SO, AHR act)
COc1ccccc1N1CCN(c2ccc([N+](=O)[O-])cn2)CC1	none
COC(=O)C1=C(N)Oc2cc(C)n(Cc3cccnc3)c(=O)c2C1c1cccc(OC)c1OC (stereo not given)	PLC-gamma1 inh 9.7 | PLCgamma1 ctr inactive | PLCbeta3 conf inactive
C[C@H](CO)N1C[C@H](C)[C@@H](CN(C)S(=O)(=O)c2cn(C)cn2)Oc2cc(Br)ccc2S1(=O)=O	none (no result: HIF act, CR mimetic SO, AHR act)
CC(=O)N(C(C)=O)N1C(=O)C2C3c4ccccc4C(c4ccccc43)C2C1=O (stereo not given)	PLC-gamma1 inh 13.2, PLCb3 inh 12.4 | PLCgamma1 ctr inactive | PLCbeta3 conf inactive
Cc1ccc2cc(CCNC(=O)C3CCCC3)c(=O)[nH]c2c1	PLCb3 inh 10.8 | PLCgamma1 ctr inactive | PLCbeta3 conf inactive
Cc1ccnc2nc(C(=O)OC(C)C(=O)NCc3ccccc3)nn12 (stereo not given)	none (no result: HIF act)
